Values joined by “and” are separate entries in the source; they are usually repeats but may differ in a detail not shown here. Identical values can stand only once. Some compounds were tested as several samples or in several runs, with calls that do not always agree. Active and inactive are the calls of the source. How the source made its calls: active means hit-call score of the fitted dose curve at least 0.9, where 1 is the maximum; inactive means score below 0.9.
Assays:
[1] = ATG_CMV_CIS: Attagene CIS-FACTORIAL HepG2 Assay for human CMV (Internal Marker) (AID 2282928); details: HepG2 CMV promoter reporter, transcription factor profiling; actives raise or lower the signal;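 further: endpoint acts as a background internal control marker rather than a target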
In short: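 HepG2 cells transiently transfected with multiple cis-regulated reporter units; 24 h compound exposure. Reporter mRNA quantified by RT-PCR, 6-FAM primer-extension labeling, HpaI digestion and capillary electrophoresis; bidirectional fitting against DMSO baseline.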

[2] = ATG_DR4_LXR_CIS: Attagene CIS-FACTORIAL HepG2 Assay for human Liver X Receptor (LXR), DR4 submotif (AID 2282929); details: HepG2 Attagene DR4 cis-reporter, mRNA transcription; AC50: actives raise or lower the signal unless noted; outcome: actives raise or lower the signal unless noted
In short: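 Measures endogenous transcription factor activity via a DR4-driven reporter transcript in human HepG2 cells. Compounds incubated 24 h; mRNA quantified by RT-PCR and capillary electrophoresis, analysed as gain or loss of signal versus DMSO.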

[3] = target: Aryl hydrocarbon receptor (Homo sapiens) (UniProt P35869); assay: ATG_Ahr_CIS: Attagene CIS-FACTORIAL HepG2 Assay for human Aryl Hydrocarbon Receptor (Ahr) (AID 2282930); details: HepG2 AhR cis-factorial reporter transcription; actives raise or lower the signal
Aryl hydrocarbon receptor (Homo sapiens), sequence (P35869 whole entry, looked up): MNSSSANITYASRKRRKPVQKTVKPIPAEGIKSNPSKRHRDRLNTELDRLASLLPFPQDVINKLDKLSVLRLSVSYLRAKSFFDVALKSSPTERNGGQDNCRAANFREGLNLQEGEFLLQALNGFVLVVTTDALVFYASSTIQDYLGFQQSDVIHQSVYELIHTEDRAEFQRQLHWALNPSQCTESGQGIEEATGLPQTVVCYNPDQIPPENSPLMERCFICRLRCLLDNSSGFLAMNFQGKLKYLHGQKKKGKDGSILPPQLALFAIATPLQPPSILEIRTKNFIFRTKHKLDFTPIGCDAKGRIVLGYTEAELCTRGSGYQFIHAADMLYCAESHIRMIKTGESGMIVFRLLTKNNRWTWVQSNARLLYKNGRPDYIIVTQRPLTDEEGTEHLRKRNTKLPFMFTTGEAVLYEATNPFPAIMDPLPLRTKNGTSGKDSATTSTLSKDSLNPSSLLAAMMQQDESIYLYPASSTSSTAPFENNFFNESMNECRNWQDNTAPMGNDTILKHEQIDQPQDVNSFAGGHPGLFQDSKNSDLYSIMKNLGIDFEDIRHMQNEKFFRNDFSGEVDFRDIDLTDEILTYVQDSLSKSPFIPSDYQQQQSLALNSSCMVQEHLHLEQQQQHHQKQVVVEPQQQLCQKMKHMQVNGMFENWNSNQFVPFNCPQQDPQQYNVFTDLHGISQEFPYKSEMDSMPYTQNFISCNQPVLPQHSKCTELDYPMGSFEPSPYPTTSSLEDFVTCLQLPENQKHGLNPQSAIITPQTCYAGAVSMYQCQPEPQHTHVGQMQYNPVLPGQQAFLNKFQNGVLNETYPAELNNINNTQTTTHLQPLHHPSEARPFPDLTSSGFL
In short: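 HepG2, transient MRTU (cis) transfection, 24 h exposure. RNA → cDNA → PCR → 6-FAM primer extension → HpaI 2 h 37 C → CE. Fit: bidirectional, DMSO baseline.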

[4] = ATG_AP_1_CIS: Attagene CIS-FACTORIAL HepG2 Assay for human Activator Protein 1 (AP-1) (AID 2282931); details: HepG2 Attagene cis-factorial AP-1 reporter mRNA; actives raise or lower the signal
In short: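 Bidirectional concentration-response fitting against DMSO controls. Underlying signal: reporter mRNA from cis-promoter constructs in transiently transfected HepG2, measured after 24 h by RT-PCR and capillary electrophoresis.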

[5] = ATG_AP_2_CIS: Attagene CIS-FACTORIAL HepG2 Assay for human Activator Protein 2 (AP-2) (AID 2282932); details: HepG2 AP-2 cis-reporter, Attagene transcription factor profiling; AC50: actives raise or lower the signal unless noted; outcome: actives raise or lower the signal unless noted
In short: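 Step one: transient transfection of HepG2 with reporter transcription units. Step two: 24 h chemical exposure. Step three: RNA extraction, RT-PCR, labelled fragment analysis by capillary electrophoresis; DMSO serves as baseline.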

[6] = ATG_BRE_CIS: Attagene CIS-FACTORIAL HepG2 Assay for human Bone Morphogenetic Protein (BMP) Response Element (BRE) (AID 2282933); details: HepG2 BMP response element reporter, Attagene transcription factor profiling; actives raise or lower the signal
In short: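 Gain- or loss-of-signal was derived by bidirectional fitting against DMSO controls. The signal came from reporter mRNA, measured by RT-PCR and capillary electrophoresis, in HepG2 cells transiently carrying multiple reporter units and dosed for 24 h.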

[7] = target: Retinoic acid receptor alpha (Homo sapiens) (UniProt P10276); assay: ATG_DR5_RAR_CIS: Attagene CIS-FACTORIAL HepG2 Assay for human Retinoic Acid Receptor Alpha (RARE), DR5 submotif (AID 2282934); details: HepG2 Attagene cis-factorial RARE DR5 reporter, mRNA; actives raise or lower the signal;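 on AC50: reporter responds to endogenous RAR alpha beta and gamma in HepG2 not RARA alone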
Retinoic acid receptor alpha (Homo sapiens), sequence (P10276 whole entry, looked up): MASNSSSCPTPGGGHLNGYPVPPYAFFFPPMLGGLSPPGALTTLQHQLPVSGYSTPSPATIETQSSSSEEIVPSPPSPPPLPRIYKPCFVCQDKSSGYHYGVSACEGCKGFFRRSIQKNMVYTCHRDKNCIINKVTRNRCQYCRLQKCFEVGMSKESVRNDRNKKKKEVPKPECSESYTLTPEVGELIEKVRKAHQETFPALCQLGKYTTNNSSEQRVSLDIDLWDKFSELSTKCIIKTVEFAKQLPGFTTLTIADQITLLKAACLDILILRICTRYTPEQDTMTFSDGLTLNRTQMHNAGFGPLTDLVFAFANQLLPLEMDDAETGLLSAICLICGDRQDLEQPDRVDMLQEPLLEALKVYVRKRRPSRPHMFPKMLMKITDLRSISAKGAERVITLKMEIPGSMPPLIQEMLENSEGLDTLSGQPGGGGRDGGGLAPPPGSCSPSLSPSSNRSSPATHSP
In short: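 HepG2, transient cis-reporter transfection, 24 h exposure. mRNA readout: RT-PCR, FAM label, HpaI cut, capillary electrophoresis. DMSO baseline, gain/loss fitting.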

[8] = target: Transcription factor E2F1 (Homo sapiens) (UniProt Q01094); assay: ATG_E2F_CIS: Attagene CIS-FACTORIAL HepG2 Assay for human E2F Transcription Factor 1 (AID 2282935); details: HepG2 Attagene cis-reporter, E2F reporter RNA transcripts; actives raise or lower the signal
Transcription factor E2F1 (Homo sapiens), sequence (Q01094 whole entry, looked up): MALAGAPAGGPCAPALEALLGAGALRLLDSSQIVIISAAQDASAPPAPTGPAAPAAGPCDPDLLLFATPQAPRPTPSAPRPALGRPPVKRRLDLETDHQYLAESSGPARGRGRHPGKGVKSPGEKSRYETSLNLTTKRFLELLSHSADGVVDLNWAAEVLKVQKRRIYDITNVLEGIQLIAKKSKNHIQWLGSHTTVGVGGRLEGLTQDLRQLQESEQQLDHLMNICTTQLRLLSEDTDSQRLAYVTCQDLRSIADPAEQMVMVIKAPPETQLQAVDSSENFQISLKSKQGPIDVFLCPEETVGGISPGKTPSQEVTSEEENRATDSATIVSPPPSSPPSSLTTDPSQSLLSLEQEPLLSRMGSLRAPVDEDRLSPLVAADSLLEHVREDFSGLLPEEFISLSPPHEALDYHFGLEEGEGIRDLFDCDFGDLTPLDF
In short: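 Total RNA from 24 h-treated, reporter-transfected HepG2 cells undergoes DNase I treatment, oligo(dT) reverse transcription, PCR and 6-FAM primer extension before capillary electrophoresis.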

[9] = ATG_E_Box_CIS: Attagene CIS-FACTORIAL HepG2 Assay for human Enhancer Box (E-box) (AID 2282936); details: HepG2 E-box cis-reporter transcription, actives raise or lower the signal
In short: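 DMSO served as negative control and baseline for bidirectional fitting. Human hepatoma HepG2 cells, transiently transfected with cis-reporter constructs, were dosed 24 h; reporter mRNA read by RT-PCR and capillary electrophoresis.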

[10] = ATG_M_61_CIS: Attagene CIS-FACTORIAL HepG2 Assay for M61 Transcription Factor (Internal Marker) (AID 2282937); details: HepG2 Attagene CIS-FACTORIAL M61 internal marker reporter; actives raise or lower the signal
In short: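 Fluorescence from labelled cDNA fragments, separated by capillary electrophoresis, quantifies reporter induction. HepG2 cells bearing transiently transfected cis-promoter MRTUs were incubated with test chemical for 24 h; DMSO defined baseline for gain/loss fitting.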

## COC1=CC(=O)C[C@@H](C)[C@]12Oc1c(Cl)c(OC)cc(OC)c1C2=O
[1]
  AC50: 138 µM (active)
[2]
  outcome: inactive
[3]
  outcome: inactive
[4]
  outcome: inactive
[5]
  outcome: inactive
[6]
  outcome: inactive
[7]
  outcome: inactive
[8]
  outcome: inactive
[9]
  outcome: inactive

## CCCCCCCCCCCC(=O)O
[1]
  AC50: 60 µM (active)
  outcome: inactive
[3]
  outcome: inactive
[4]
  AC50: 117 µM (active) and 60 µM (active)
[5]
  outcome: inactive
[6]
  outcome: inactive
[7]
  AC50: 100 µM (active)
  outcome: inactive
[8]
  outcome: inactive
[9]
  outcome: inactive
[10]
  outcome: inactive

## OCCN1CN(CCO)CN(CCO)C1
[1]
  outcome: inactive
[2]
  AC50: 63.4 µM (active)
[3]
  outcome: inactive
[4]
  outcome: inactive
[5]
  AC50: 143 µM (active)
[6]
  outcome: inactive
[7]
  AC50: 144 µM (active)
[8]
  outcome: inactive
[9]
  outcome: inactive

## COc1ccc(C#N)cc1
[1]
  outcome: inactive
[2]
  outcome: inactive
[3]
  outcome: inactive
[4]
  outcome: inactive
[5]
  outcome: inactive
[6]
  outcome: inactive
[7]
  outcome: inactive
[8]
  outcome: inactive
[9]
  outcome: inactive

## C[C@]12CC[C@@H]3c4ccc(O)cc4CC[C@H]3[C@@H]1C[C@@H](O)[C@@H]2O
[1]
  AC50: 64.6 µM (active)
  outcome: inactive
[3]
  outcome: inactive
[4]
  outcome: inactive
[5]
  AC50: 24.9 µM (active)
  outcome: inactive
[6]
  outcome: inactive
[7]
  outcome: inactive
[8]
  outcome: inactive
[9]
  outcome: inactive

## CN(C)c1ccc(C(=C2C=CC(=[N+](C)C)C=C2)c2ccccc2)cc1
[1]
  outcome: inactive
[2]
  AC50: 2.07 µM (active) and 1.26 µM (active)
[3]
  outcome: inactive
[4]
  AC50: 472 nM (active)
  outcome: inactive
[5]
  AC50: 2.72 µM (active)
  outcome: inactive
[6]
  outcome: inactive
[8]
  outcome: inactive
[9]
  AC50: 3.63 µM (active) and 1.85 µM (active)

## O=C1OC(=O)C(F)(F)C1(F)F
[1]
  outcome: inactive
[2]
  outcome: inactive
[3]
  outcome: inactive
[4]
  outcome: inactive
[5]
  outcome: inactive
[6]
  outcome: inactive
[7]
  outcome: inactive
[8]
  outcome: inactive
[9]
  outcome: inactive

## CCCCCCc1ccc(N)cc1
[1]
  outcome: inactive
[2]
  outcome: inactive
[3]
  AC50: 45.5 µM (active)
[4]
  outcome: inactive
[5]
  outcome: inactive
[6]
  outcome: inactive
[7]
  outcome: inactive
[8]
  outcome: inactive
[9]
  outcome: inactive

## C=C(c1ccc(C(=O)O)cc1)c1cc2c(cc1C)C(C)(C)CCC2(C)C
[1]
  AC50: 4.89 µM (active)
  outcome: inactive
[3]
  outcome: inactive
[4]
  AC50: 11400 nM (active)
  outcome: inactive
[5]
  AC50: 18.3 µM (active) and 34.7 µM (active)
[6]
  outcome: inactive
[8]
  AC50: 31 µM (active)
  outcome: inactive
[9]
  AC50: 19 µM (active)
  outcome: inactive
[10]
  outcome: inactive

## O=C1OC2(c3ccccc31)c1cc(I)c(O)c(I)c1Oc1c2cc(I)c(O)c1I
[1]
  AC50: 40.5 µM (active)
  outcome: inactive
[3]
  AC50: 15.4 µM (active) and 27.3 µM (active) and 27.9 µM (active)
[4]
  outcome: inactive
[5]
  outcome: inactive
[6]
  AC50: 88.1 µM (active) and 82.7 µM (active)
  outcome: inactive
[7]
  outcome: inactive
[8]
  outcome: inactive
[9]
  AC50: 34.6 µM (active)
  outcome: inactive
[10]
  outcome: inactive

## CC(C)c1c(C(=O)Nc2ccccc2)c(-c2ccccc2)c(-c2ccc(F)cc2)n1CC[C@@H](O)C[C@@H](O)CC(=O)O
[1]
  AC50: 25.6 µM (active)
  outcome: inactive
[5]
  outcome: inactive
[6]
  outcome: inactive
[7]
  AC50: 161 µM (active)
  outcome: inactive
[8]
  outcome: inactive
[9]
  AC50: 28.2 µM (active)
  outcome: inactive
[10]
  outcome: inactive

## CCOC(OCC)C(=O)c1ccccc1
[1]
  outcome: inactive
[2]
  outcome: inactive
[3]
  outcome: inactive
[4]
  outcome: inactive
[5]
  outcome: inactive
[6]
  outcome: inactive
[7]
  outcome: inactive
[8]
  outcome: inactive
[9]
  outcome: inactive

## O=P(O)(O)CCC(F)(F)C(F)(F)C(F)(F)C(F)(F)C(F)(F)C(F)(F)C(F)(F)C(F)(F)F
[1]
  outcome: inactive
[2]
  outcome: inactive
[3]
  outcome: inactive
[4]
  outcome: inactive
[5]
  outcome: inactive
[6]
  outcome: inactive
[7]
  outcome: inactive
[8]
  outcome: inactive
[9]
  outcome: inactive

## Oc1c(Cl)ccc(Cl)c1Cl
[1]
  outcome: inactive
[2]
  outcome: inactive
[3]
  AC50: 68.3 µM (active)
[4]
  outcome: inactive
[5]
  outcome: inactive
[6]
  outcome: inactive
[7]
  outcome: inactive
[8]
  outcome: inactive
[9]
  outcome: inactive

## C=COC(=O)C(C)(C)CCCCCC
[1]
  AC50: 159 µM (active)
[2]
  outcome: inactive
[3]
  outcome: inactive
[4]
  outcome: inactive
[5]
  outcome: inactive
[6]
  outcome: inactive
[7]
  outcome: inactive
[8]
  outcome: inactive
[9]
  outcome: inactive

## Brc1cc(Br)c(Oc2c(Br)cc(Br)c(Br)c2Br)cc1Br
[1]
  outcome: inactive
[2]
  outcome: inactive
[3]
  outcome: inactive
[4]
  outcome: inactive
[5]
  outcome: inactive
[6]
  outcome: inactive
[7]
  outcome: inactive
[8]
  outcome: inactive
[9]
  outcome: inactive

## O=C(OC(=O)C(F)(F)C(F)(F)F)C(F)(F)C(F)(F)F
[1]
  outcome: inactive
[2]
  outcome: inactive
[3]
  outcome: inactive
[4]
  outcome: inactive
[5]
  outcome: inactive
[6]
  outcome: inactive
[7]
  outcome: inactive
[8]
  outcome: inactive
[9]
  outcome: inactive

## O=C(NO)c1ccccc1
[1]
  AC50: 37.2 µM (active) [middle of 4 runs]
[2]
  AC50: 26.6 µM (active) [middle of 4 runs]
[3]
  AC50: 19 µM (active) and 22.3 µM (active)
  outcome: inactive
[4]
  AC50: 26.5 µM (active) [middle of 4 runs]
[5]
  AC50: 63.6 µM (active) and 59.8 µM (active)
  outcome: inactive
[6]
  AC50: 21 µM (active) [middle of 4 runs]
[7]
  AC50: 13.7 µM (active) [middle of 4 runs]
[8]
  outcome: inactive
[9]
  AC50: 27.9 µM (active) [middle of 4 runs]
[10]
  outcome: inactive

## CCCCCCCCCCCC[N+](C)(C)Cc1ccccc1
[1]
  AC50: 14.5 µM (active)
  outcome: inactive
[3]
  outcome: inactive
[4]
  outcome: inactive
[5]
  AC50: 15.7 µM (active)
  outcome: inactive
[6]
  outcome: inactive
[7]
  outcome: inactive
[8]
  outcome: inactive
[9]
  AC50: 12.4 µM (active)
  outcome: inactive
[10]
  outcome: inactive

## O=C(Nc1ccc(Cl)c(Cl)c1)c1cc(Cl)cc(Cl)c1O
[1]
  outcome: inactive
[2]
  AC50: 28.6 µM (active)
[3]
  AC50: 0.0441 µM (active)
[4]
  outcome: inactive
[5]
  AC50: 2.07 µM (active)
[6]
  AC50: 695 nM (active)
[7]
  AC50: 1.37 µM (active)
[8]
  outcome: inactive
[9]
  outcome: inactive

## FC1(F)C=CC(F)(F)C1(F)F
[1]
  outcome: inactive
[2]
  outcome: inactive
[3]
  outcome: inactive
[4]
  outcome: inactive
[5]
  outcome: inactive
[6]
  outcome: inactive
[7]
  outcome: inactive
[8]
  outcome: inactive
[9]
  outcome: inactive

## c1cnc2c(c1)ccc1cccnc12
[1]
  AC50: 2.89 µM (active)
  outcome: inactive
[2]
  outcome: inactive
[3]
  outcome: inactive
[4]
  outcome: inactive
[5]
  AC50: 5.84 µM (active)
  outcome: inactive
[6]
  outcome: inactive
[7]
  outcome: inactive
[8]
  outcome: inactive
[9]
  AC50: 5.67 µM (active) and 3.9 µM (active)
[10]
  outcome: inactive

From PubChem BioAssay (EPA / NIEHS)
